# Where a name gives a salt, the structure may show the parent alone. ± gives the standard deviation of the averaged measurements. Whole data set: some 1,900 compounds, median “relative cell viability (CellTiter-Glo), compound alone” near 1, cut for the lowest 2% near 0.16. The sample as a whole holds a higher share of the lowest values than the screen did.
# System: Hep3B
# Experiment: relative cell viability (CellTiter-Glo), compound alone (fraction); higher = more viable cells (less growth inhibition)
# Conditions: cabozantinib 0 µM; 4 days
row,SMILES,relative cell viability
1,CCn1cc(NC(=S)Nc2cc(Cl)ccc2OC)c(C(N)=O)n1,1.44 ± 0.14
2,C1=N/C2=N/c3ccc(OCCN4CCCC4)c(c3)COC/C=C/COCc3cccc(c3)C(=C1)N2 [Pacritinib (SB1518)],0.1545 ± 0.0015
3,CN(C)c1cccc(-c2c3c(=O)n(-c4ccccc4Cl)[nH]c3cc(=O)n2C)c1,1.12 ± 0.1
4,O=C(NCCS(=O)(=O)c1ccc(C(F)(F)F)cn1)c1ccc(Cl)cc1,1.2 ± 0.049
5,C[C@@H](Oc1cc(-n2cnc3ccc(CN4CCN(C)CC4)cc32)sc1C(N)=O)c1ccccc1C(F)(F)F,0.668 ± 0.04
6,O=C1CCC[C@@H]2[C@H]3CCC[N+]4([O-])CCC[C@@H](CN12)[C@@H]34 (stereo partly drawn) [Oxymatrine],1.09 ± 0.21
7,CC1CNc2c(cccc2S(=O)(=O)N[C@@H](CCCNC(=N)N)C(=O)N2CC[C@@H](C)C[C@@H]2C(=O)O)C1 (stereo partly drawn) [Argatroban],1.02 ± 0.17
8,CO[C@H]1C[C@@H]2CC[C@@H](C)[C@@](O)(O2)C(=O)C(=O)N2CCCC[C@H]2C(=O)O[C@H]([C@H](C)C[C@@H]2CC[C@@H](OC(=O)C(C)(CO)CO)[C@H](OC)C2)CC(=O)[C@H](C)/C=C(\C)[C@@H](O)[C@@H](OC)C(=O)[C@H](C)C[C@H](C)/C=C/C=C/C=C/1C,1.04 ± 0.013
9,CCOC(=O)[C@H](CCc1ccccc1)N[C@H]1CCCN2CCC[C@@H](C(=O)O)N2C1=O [Cilazapril Monohydrate],0.947 ± 0.13
10,CC(C)(C)C[C@@H]1N[C@@H](C(=O)N[C@H]2CC[C@H](O)CC2)[C@H](c2cccc(Cl)c2F)[C@]12C(=O)Nc1cc(Cl)ccc12,1.09 ± 0.025
11,O=C1c2cccc(O)c2C(=O)c2c(O)cc(CO)cc21 [Aloe-emodin],0.96 ± 0.11
12,O=C1c2c(O)ccc(O)c2C(=O)c2c(NCCNCCO)ccc(NCCNCCO)c21 [Mitoxantrone HCl],0.0676 ± 0.0056
13,O=C1c2c(O)ccc(O)c2C(=O)c2c(NCCNCCO)ccc(NCCNCCO)c21 [Mitoxantrone],0.0757 ± 0.0097
14,Cc1ccc([N+](=O)[O-])cc1S(=O)(=O)N(C)/N=C/c1cnc2ccc(Br)cn12,0.139 ± 0.01
15,Nc1nc(NC2CC2)cc(-c2cccc(Cl)c2Cl)n1,1.162 ± 0.0077
16,NS(=O)(=O)NCCNc1nonc1/C(=N/O)Nc1ccc(F)c(Br)c1,1.24 ± 0.064
17,Fc1ccc2[nH]ccc2c1-c1nc(N2CCOCC2)c2sc(CN3CCN(CC4CC4)CC3)cc2n1,0.871 ± 0.011
18,Cn1cncc1[C@@](N)(c1ccc(Cl)cc1)c1ccc2c(c1)c(-c1cccc(Cl)c1)cc(=O)n2C [Tipifarnib],0.995 ± 0.046
19,Cc1nc(-c2cn3c(n2)-c2ccc(-c4cnn(C(C)(C)C(N)=O)c4)cc2OCC3)n(C(C)C)n1,1.01 ± 0.032
20,c1ccc(NCc2ccc(CNc3ccccn3)cc2)nc1,1.09 ± 0.085
21,COc1cc([C@@H]2c3cc4c(cc3[C@@H](O[C@@H]3O[C@@H]5CO[C@@H](c6cccs6)O[C@H]5[C@H](O)[C@H]3O)[C@H]3COC(=O)[C@H]23)OCO4)cc(OC)c1O [Teniposide],0.113 ± 0.0088
22,COc1cc([C@@H]2c3cc4c(cc3[C@@H](O[C@@H]3O[C@@H]5CO[C@@H](C)O[C@H]5[C@H](O)[C@H]3O)[C@H]3COC(=O)[C@H]23)OCO4)cc(OC)c1O [Etoposide],1.22 ± 0.11
23,COc1cccc(C=NCCN=Cc2cccc(OC)c2[O-])c1[O-].[Cl-].[Mn+3],1.04 ± 0.041
24,COc1ccc(-c2ccc3ncc4c(c3c2)n(-c2ccc(N3CCNCC3)c(C(F)(F)F)c2)c(=O)n4C)cn1,0.202 ± 0.013

row,SMILES,relative cell viability
1,Nc1ccc(-c2ccc3ncc4ccc(=O)n(-c5cccc(C(F)(F)F)c5)c4c3c2)cn1 [Torin 2],0.147 ± 0.014
2,CN1C(=O)C(Cc2c[nH]c3ccccc23)NC1=S (stereo not drawn) [Necrostatin-1],1.154 ± 0.0058
3,CCn1c(N)c(C(=O)NC)c(=O)c2ccc(C#CC(C)(O)COC)nc21 (stereo not drawn),0.951 ± 0.15
4,Cc1ccc(-n2sc(=O)n(Cc3ccc(F)cc3)c2=O)cc1,1.03 ± 0.086
5,C=CC(=O)Nc1cc(Nc2nccc(-c3c[nH]c4ccccc34)n2)c(OC)cc1N(C)CCN(C)C,0.913 ± 0.049
6,O=C(NC[C@H](O)CN1CCc2ccccc2C1)c1cc(NC2COC2)ncn1,1.09 ± 0.029
7,Cn1c(Nc2ccc(C(F)(F)F)cc2)nc2cc(Oc3ccnc(-c4ncc(C(F)(F)F)[nH]4)c3)ccc21,0.9528 ± 0.0094
8,CN[C@@H](C)C(=O)N[C@H](C(=O)N1CCC[C@H]1C(=O)Nc1snnc1-c1ccccc1)C1CCCCC1,0.229 ± 0.13
9,CC[C@@H]1/C=C(\C)C[C@H](C)C[C@H](OC)[C@H]2O[C@@](O)(C(=O)C(=O)N3CCCC[C@H]3C(=O)O[C@H](/C(C)=C/[C@@H]3CC[C@@H](O)[C@H](OC)C3)[C@H](C)[C@@H](O)CC1=O)[C@H](C)C[C@@H]2OC [Ascomycin (FK520)],1.16 ± 0.12
10,O=C(O)c1ccccc1 [Benzoic Acid],1.26 ± 0.07
11,CN(NC(=O)CC(=O)NN(C)C(=S)c1ccccc1)C(=S)c1ccccc1 [Elesclomol (STA-4783)],0.0115 ± 0.0045
12,O=C(O)CCNC(=O)c1ccccc1 [Betamipron],0.9 ± 0.089
13,COc1cc(N2CCC(N3CCN(C)CC3)CC2)ccc1Nc1ncnc(Nc2ccccc2S(=O)(=O)C(C)C)n1,0.887 ± 0.056
14,Cc1cc(Nc2ccc(NC(=O)c3ccc(Nc4ccnc5ccccc45)cc3)cc2)nc(N)n1,0.227 ± 0.023
15,CN(C)CCCNC(=O)c1ccc(-c2cc(O)c3ncccc3c2)cc1,0.898 ± 0.27
16,CC(C)(CO)c1cc2cc(NC(=O)C3(c4ccc5c(c4)OC(F)(F)O5)CC3)c(F)cc2n1C[C@@H](O)CO,1.14 ± 0.18
17,Cc1ccc(NC(=O)C2(c3ccc4c(c3)OC(F)(F)O4)CC2)nc1-c1cccc(C(=O)O)c1 [VX-809 (Lumacaftor)],0.144 ± 0.025
18,C[C@]1(c2nc3c(C(N)=O)cccc3[nH]2)CCCN1 [Veliparib (ABT-888)],1.02 ± 0.44
19,CN1CCN(C2CCN(C(=O)Nc3cc(Oc4ccc(NC(=O)C5(C(=O)Nc6ccc(F)cc6)CC5)c(F)c4)ccn3)CC2)CC1 [Golvatinib (E7050)],1.15 ± 0.079
20,COc1ccc(-c2cc(=O)c3c(O)cc(O)cc3o2)cc1O [Diosmetin],1.35 ± 0.14
21,O=c1cc(CN2CCOCC2)occ1OCCCCCSc1ccnc2cc(C(F)(F)F)ccc12,1.29 ± 0.14
22,CC/C(=C(\c1ccccc1)c1ccc(OCCN(C)C)cc1)c1ccccc1 [Tamoxifen Citrate],1.26 ± 0.064
23,CN(C)Cc1c(C(=O)NCCOc2ccc(C(=O)NO)cc2)oc2ccccc12,0.153 ± 0.054
24,CC/C(=C(\c1ccc(O)cc1)c1ccc(OCCNC)cc1)c1ccccc1 [Endoxifen HCl],1.16 ± 0.081

# From the supplement of paper PMC9399229
